This note sets out measurements from PubChem BioAssay (NCI).

The panel holds about 83,000 compounds, 20% with a hit somewhere; the sample as a whole holds those more often.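 96-well plates, one dose, 48 hours. Percent growth reported; active if below 10.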 A number with no mark means an inactive call. The source made the active and inactive calls.

The test system of this experiment is HL-60(TB) leukemia. Put plainly: NCI-60 one-dose screen, 48 h (100 = growth as untreated, 0 = no growth, -100 = all killed). Particulars: 10 µM unless noted.
Turning to `COc1cc(C2CC(c3cccc(Nc4ccncc4)c3)=Nc3c(N)ncnc3N2)cc(OC)c1OC` (stereo not given), the growth is 83.7%.

On to `C[C@@H](O)[C@H]1C(=O)N2C(C(=O)O)=C(SC3CN[C@H](C(=O)N(C)C)C3)[C@H](C)[C@H]12` (stereo not given in full), for which the growth was 87%.

Regarding `Nc1ccc(-c2cc3c(NCc4ccccc4)ncnc3s2)cc1`, the growth was 85.5%.

Turning to `O=C1Nc2ccccc2C1(c1c[nH]c2ccccc12)c1c[nH]c2ccccc12`, the growth was 77.8%.

For `Cc1nn(-c2ccccc2)c(/N=C/N(C)C)c1/C=C/C(=O)c1ccc(Cl)cc1`, the growth was 76.3%.

`O=C1/C=C/[C@@H](O)[C@@H]2C[C@@H](O)C[C@H]2/C=C/CCC[C@@H](C(F)(F)F)O1`: the growth was 104%.

As for `COc1ccc(S(=O)(=O)N2CCN(c3cc4c(cc3F)c(=O)c(C(=O)O)cn4C3CC3)CC2)c(OC)c1`, the growth was 87.1%.

As to `CC(=O)Oc1ccc(Nc2c3ccccc3nc3ccccc23)cc1`, the growth is -5.02% (active).

`COc1ccc(-c2ccc(-c3ccc(C(=N)N)cc3)s2)cc1Cl`: the growth is -48.8% (active).

Consider `O=C1NC(=O)c2c1c1c3ccccc3[nH]c1c1oc3ccc(F)cc3c21`, for which the growth is 99.5%.

For the compound `C=C1C(=O)O[C@H]2[C@H]1CC/C(COC(=O)C(=O)c1cn(C)c3ccc(OC)cc13)=C\CC[C@@]1(C)O[C@@H]21`, the growth is -38.7% (active).

On to `COc1cc(C(=O)/C=C/c2c(-c3cccs3)nc3ccccn23)cc(OC)c1OC`, for which the growth was -14.2% (active).

In the case of `CCOC(=O)c1sc2ccc(NCc3nc[nH]c3C)cc2c1NC(=O)c1cc(OC)c(OC)c(OC)c1`, the growth was 5.99% (active).

Turning to `Cc1ccc(C(=O)c2sc3nc4c(cc3c2N)CCCC4)c(C)c1`, the growth is -3.28% (active).

As to `O=C(Cc1ccc(/C=C/C(=O)c2ncc[nH]2)cc1)Nc1ccc(Cl)cc1`, the growth was -14.5% (active).

With `CS(=O)(=O)Nc1cncc(-c2ccc3ncnc(Nc4cncc(Cl)c4)c3c2)c1`, the growth is 71.5%.

As to `O=C(/C=C/c1cccs1)Nc1ncc(Cc2ccc(Cl)c(Cl)c2)s1`, the growth is 14%.

Take `CN(C)CCC(CCN(C)C)(C(=O)O)c1ccccc1`: the growth is 101%.

With `Cc1oc2nc[nH]c(=O)c2c1C(=O)/C=C/c1ccc(Cl)cc1Cl`, the growth is 7.83% (active).

As for `CN1CC[C@@H](c2c(O)cc(O)c3c(=O)cc(-c4ccccc4Cl)oc23)[C@@H]1CO`, the growth is -28.6% (active).

As for `C[C@H]1[C@H](C)CC[C@]2(C(=O)O)CC[C@]3(C)C(=CC[C@@H]4[C@@]5(C)C/C(=C/c6ccco6)C(=O)C(C)(C)[C@@H]5CC[C@]43C)[C@H]12`, the growth is -3.02% [100 µM] (active).

Regarding `CCOC(=O)c1ccc2c(c1)c1c(C)c3cccnc3c(C)c1n2C`, the growth is 77.4%.

`C[C@@H](C[C@H](CCOCc1cccnc1)c1ccccc1)c1cc2ccccc2o1`: the growth was 98%.

For the compound `O=[N+]([O-])c1cc2ncccc2c2ncccc12`, the growth is 88.1%.

In the case of `Cc1cccc([N+](=O)[O-])c1I`, the growth was 143%.

Consider `Cc1cc(OCCO)cc(C)c1Cl`, for which the growth is 100%.

As to `CCCCn1c(=O)[nH]c(N)c(C(c2ccc(F)cc2)c2c(N)[nH]c(=O)n(CCCC)c2=O)c1=O`, the growth was 78.7%.

For the compound `CCCCCCCCCCCCCCCc1ccc(C(=O)C[n+]2ccccc2)cc1`, the growth was -69.3% (active).

Take `COc1cccc(-c2nc3occn3c2-c2ccnc(NCCNS(=O)(=O)c3cccc4ccccc34)n2)c1`: the growth was 121%.

As to `COC(=O)c1c2c(c(C)[n+]([O-])c1C)C(=O)C(NCc1ccc(OC)cc1)=CC2=O`, the growth was -51.1% (active).

Turning to `C=C(C)[C@@H]1CC[C@]2(C(=O)N3CCN(C)CC3)CC[C@]3(C)[C@H](CC[C@@H]4[C@@]5(C)C/C(=C/c6ccncc6)[C@H](O)C(C)(C)[C@@H]5CC[C@]43C)[C@@H]12`, the growth is -25.2% [100 µM] (active).

Consider `CC(C)(C)c1cc(-n2c(-c3ccc(Cl)cc3)nc3cc(C(=O)Nc4ccc(Cl)cc4)ccc32)n[nH]1`, for which the growth was 51.3%.

Consider `O=C(CCc1nnc2sc(-c3cc(O)c(O)c(O)c3)nn12)c1nc2ccccc2[nH]1`, for which the growth is 100%.

As for `CC(C)[C@H](CO)Nc1nc(Nc2ccc(C(=O)NCCNS(=O)(=O)c3cccc4c(N(C)C)cccc34)c(Cl)c2)c2ncn(C(C)C)c2n1`, the growth was -36.7% (active).

As to `CCCn1c(=S)sc2c(Cl)nc(C)nc21`, the growth is 130%.

Regarding `Cc1[nH]c(/C=C/C(=O)c2ccc(C(F)(F)F)c(F)c2)c(C)c1C(=O)NCC(C)C`, the growth is 98.5%.

Turning to `CC(C)c1ccc(-c2cnc3nonc3n2)cc1`, the growth is -18.3% (active).

For `C=CCN(/C=C1/C(=O)O[C@H](COC)[C@@]2(C)C1=C(O)C(=O)C1=C2[C@H](OC(C)=O)C[C@]2(C)C(=O)CC[C@@H]12)CC=C`, the growth is 5.66% (active).

For `c1ccc(Nc2ccccn2)cc1`, the growth is 64.9%.

For the compound `CC(=O)NCCCS(=O)(=O)O`, the growth is 102%.
